Records with an inconclusive call do not appear. Some of the results follow. Active and inactive are the calls of the source.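 How the source made its calls, unless noted: active means inhibition above 50%; inactive means the rest.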

The target in assay [1] is Regulator of G-protein signaling 16 (Homo sapiens) (UniProt O15492). The experiment in a line: modulators of RGS–Galpha-o binding, primary screen, biochemical, multiplexed beads, flow cytometry, RGS4/7/8/16/19 (AID 1504).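 Further: fluorescently labeled Galpha-o bound to GDP with aluminium fluoride binding biotinylated RGS beads.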 To be noted: multiplexed bead flow cytometry, measured here: RGS16 interaction, at 10 µM.
Assay [2] has as its target Regulator of G-protein signaling 19 (Homo sapiens) (UniProt P49795). Described as above. To be noted: multiplexed bead flow cytometry, measured here: RGS19 interaction, at 10 µM.
Assay [3] concerns the target Regulator of G-protein signaling 7 (Homo sapiens) (UniProt P49802). The description is as above. As to conditions: multiplexed bead flow cytometry, measured here: RGS7 interaction, at 10 µM.
In assay [4] the target is Regulator of G-protein signaling 8 (Homo sapiens) (UniProt P57771). The assay is described as above. As to conditions: multiplexed bead flow cytometry, measured here: RGS8 interaction, at 10 µM.
The nature of assay [5]: disruption of biotin probe capture by avidin, counter-screen for RGS protein interaction modulators, biochemical, flow cytometry, bead-based (AID 1783).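 Further: median green fluorescence of gated singlet beads compared with DMSO control wells; 0% = DMSO wells and 100% = complete loss of bead fluorescence.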 To be noted: streptavidin beads, fluorescein-biotin binding; at 10 µM, stronger effect = higher value.
Assay [6] concerns the target Guanine nucleotide-binding protein G(o) subunit alpha (Homo sapiens) (UniProt P09471). The experiment in a line: RGS8-Galphao binding modulators, confirmation, biochemical, multiplexed bead flow cytometry, single concentration (AID 1836; in the data active means binding response below about 72% or above about 130%; inactive means in between;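 further: Galphao activated as GDP AlF4 complex before binding bead RGS8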). To be noted: bead-based flow cytometry RGS8-Galphao binding, fluorescence; at 10 µM; actives lie on both sides.
Assay [7] shares this target. Put plainly: RGS7-Galphao binding modulators, confirmation, biochemical, multiplexed bead flow cytometry, single concentration (AID 1837; in the data active means response below about 75% or above about 130%; inactive means in between;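 further: fluorescent Galphao activated with GDP and aluminum fluoride binding bead-coupled RGS7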). To be noted: bead-based flow cytometry RGS7-Galphao binding; at 10 µM; actives lie on both sides.
For assay [8], the target named is Regulator of G-protein signaling 16 (Homo sapiens) + Guanine nucleotide-binding protein G(o) subunit alpha (Homo sapiens) (UniProt O15492+P09471). The experiment in a line: modulators of RGS16-Galphao protein binding, confirmation, biochemical, single concentration, multiplexed bead flow cytometry (AID 1838; in the data active means response below about 74% or above about 130%; inactive means in between;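 further: Galphao activated as the GDP aluminium fluoride complex binding bead-coupled RGS16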). As to conditions: bead-based flow cytometry, at 10 µM, actives lie on both sides.
Sequence of Regulator of G-protein signaling 16 (Homo sapiens) + Guanine nucleotide-binding protein G(o) subunit alpha (Homo sapiens) (O15492 whole entry, looked up): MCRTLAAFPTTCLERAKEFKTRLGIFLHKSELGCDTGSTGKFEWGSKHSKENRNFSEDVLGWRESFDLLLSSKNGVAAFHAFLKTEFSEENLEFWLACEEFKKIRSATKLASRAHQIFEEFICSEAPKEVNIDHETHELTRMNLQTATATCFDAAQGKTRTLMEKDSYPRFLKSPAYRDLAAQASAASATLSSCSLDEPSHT
Sequence of Regulator of G-protein signaling 16 (Homo sapiens) + Guanine nucleotide-binding protein G(o) subunit alpha (Homo sapiens) (P09471 whole entry, looked up): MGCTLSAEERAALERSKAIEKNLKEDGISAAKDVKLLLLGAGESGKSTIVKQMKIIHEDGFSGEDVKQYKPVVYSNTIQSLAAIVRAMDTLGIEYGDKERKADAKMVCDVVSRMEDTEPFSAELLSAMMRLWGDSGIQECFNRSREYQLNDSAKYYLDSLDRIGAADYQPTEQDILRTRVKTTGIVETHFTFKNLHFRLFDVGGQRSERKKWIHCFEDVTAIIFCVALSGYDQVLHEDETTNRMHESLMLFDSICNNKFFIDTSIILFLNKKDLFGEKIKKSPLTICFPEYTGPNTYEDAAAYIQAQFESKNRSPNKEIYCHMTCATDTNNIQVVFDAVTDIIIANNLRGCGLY

For assay [9], the target named is Guanine nucleotide-binding protein G(o) subunit alpha (Homo sapiens) (UniProt P09471). The experiment in a line: modulators of RGS4-Galphao protein binding, confirmation, biochemical, single concentration, multiplexed bead flow cytometry (AID 1840; in the data active means binding response below about 74% or above about 130%; inactive means in between). As to conditions: at 10 µM, actives lie on both sides.
Sequence of Guanine nucleotide-binding protein G(o) subunit alpha (Homo sapiens) (P09471 whole entry, looked up): as above
For assay [10], the target named is Guanine nucleotide-binding protein G(o) subunit alpha (Homo sapiens) + Regulator of G-protein signaling 19 (Homo sapiens) (UniProt P09471+P49795). The experiment in a line: regulators of RGS19-Galphao binding, confirmation, biochemical, single point, multiplexed bead flow cytometry (AID 1841; in the data active means response below about 50% or above about 160%; inactive means in between;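 further: 100% = no compound control and 0% = blank background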). As to conditions: bead-based flow cytometry RGS19-Galphao binding; at 10 µM; actives lie on both sides.
Sequence of Guanine nucleotide-binding protein G(o) subunit alpha (Homo sapiens) + Regulator of G-protein signaling 19 (Homo sapiens) (P09471 whole entry, looked up): as above
Sequence of Guanine nucleotide-binding protein G(o) subunit alpha (Homo sapiens) + Regulator of G-protein signaling 19 (Homo sapiens) (P49795 whole entry, looked up): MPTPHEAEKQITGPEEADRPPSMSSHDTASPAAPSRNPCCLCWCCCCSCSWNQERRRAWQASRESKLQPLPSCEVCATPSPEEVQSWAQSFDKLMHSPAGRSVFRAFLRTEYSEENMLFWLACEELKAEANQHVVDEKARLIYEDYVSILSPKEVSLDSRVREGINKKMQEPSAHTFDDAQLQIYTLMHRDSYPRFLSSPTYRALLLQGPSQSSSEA

A short description of assay [11]: yeast TOR pathway RPL19A-GFP modulators, primary screen, cell-based, S. cerevisiae, multiplex flow cytometry (AID 1862; in the data active means percent of DMSO control GFP below about 86%;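 further: lower values mimic rapamycin by blocking the RPL19A rise seen in DMSO cells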). To be noted: S. cerevisiae RPL19A-GFP strain, flow cytometry fluorescence, 3 h; at 10 µM; stronger effect = lower value.
Assay [12] can be described thus: modulators of MEP2-GFP levels in yeast, primary screen, S. cerevisiae, multiplex flow cytometry (AID 1867;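 active means GFP response, as percent of the DMSO control, above the screen-wide mean plus 3 SD, about 139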;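 further: median GFP channel fluorescence of barcode-gated MEP2-GFP cells measured by flow cytometry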). To be noted: S. cerevisiae MEP2-GFP strain, 3 h, at 10 µM, stronger effect = higher value, 100% means same as DMSO wells.
The nature of assay [13]: modulators of CIT2-GFP expression in yeast, primary screen, S. cerevisiae, GFP fusion, multiplex flow cytometry (AID 1870;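 active means percent response above a set limit, the screen-wide mean plus 3 SD, cut at about 130% in these data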;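 further: barcoded CIT2-GFP strain pooled with four other GFP strains with rapamycin as positive control; median GFP fluorescence per well over plate mean of DMSO wells so 100% = DMSO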). To be noted: 3 h, at 10 µM, stronger effect = higher value.
A short description of assay [14]: modulators of LAP4-GFP expression in yeast, primary screen, S. cerevisiae, multiplex flow cytometry (AID 1873;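 active means GFP signal, as percent of the solvent control, above the screen mean plus 3 SD, about 149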). As to conditions: 3 h, at 10 µM, stronger effect = higher value.
Assay [15] in a line: modulators of AGP1-GFP expression in yeast TOR pathway, primary screen, cell-based, multiplex flow cytometry, S. cerevisiae (AID 1887;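 active means GFP signal above the screen-wide mean plus 3 SD, that is over about 124.5% of the solvent control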;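 further: AGP1-GFP fusion strain of S. cerevisiae within a five-strain barcoded multiplex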). As to conditions: 3 h, at 10 µM, stronger effect = higher value.
Assay [16] is described as follows: RPL19A-GFP modulators, yeast TOR pathway, confirmation, cell-based, S. cerevisiae, flow cytometry, cherry picks, mother/daughter gates (AID 2270;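 active means GFP response below 50% of the DMSO control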). As to conditions: S. cerevisiae RPL19A-GFP strain, 3 h, at 10 µM, stronger effect = lower value, 100 = same GFP as DMSO wells.
Assay [17] in a line: LAP4-GFP expression modulators in yeast, confirmation, cell-based, cherry picks, flow cytometry, mother/daughter gates (AID 2271;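 active means GFP response above 150% of the DMSO control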;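 further: ratio of sample to DMSO plate mean so 100% equals DMSO level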). To be noted: S. cerevisiae LAP4-GFP strain, 3 h, at 10 µM, stronger effect = higher value, 100 means same as DMSO control.
The nature of assay [18]: modulators of MEP2-GFP levels in yeast, confirmation, S. cerevisiae, flow cytometry GFP, cherry picks (AID 2272;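 active means GFP response above 150% of the DMSO control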;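 further: ratio of well signal to plate DMSO mean so 100% equals DMSO level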). As to conditions: S. cerevisiae MEP2-GFP strain, 3 h, at 10 µM, stronger effect = higher value.
Assay [19] can be described thus: modulators of CIT2-GFP expression in yeast, confirmation, S. cerevisiae, GFP fusion, cherry picks, mother/daughter gates (AID 2274;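 active means GFP response above 150% of the DMSO level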). To be noted: S. cerevisiae CIT2-GFP strain, flow cytometry, 3 h, at 10 µM, stronger effect = higher value.
The nature of assay [20]: inhibitors of CD8+ T cell-vesicle binding, pilot screen, LFA-1/ICAM-1 modulator project, MLPCN validation set, flow cytometry (AID 2523;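 active means response below a set limit, under 55% cells CD8-positive and vesicle-bound, and CD8 cells' 90th-percentile brightness under 279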;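 on vesicle binding response: mean PE anti-B7-1 fluorescence of CD8+ cells relative to row control; 100% = QL9-loaded vesicles with DMSO vehicle in the same plate row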). As to conditions: 2C mouse CD8+ T cells, at 7 µM, stronger effect = lower value; double positive events: measured here: CD8+/vesicle+ event percentage.
Where [21] appears, read: measured here: daughter cell gate.
[22] abbreviates: measured here: mother cell gate.
The mark [23] stands for this setting: measured here: daughter cell gate response.
Setting [24] is: measured here: mother cell gate response.

Consider `Cc1ccccc1CS(=O)(=O)CC1(O)CCN(C(=O)c2cccc(C(F)(F)F)c2)CC1`, for which the RGS16–Galpha-o binding response in assay [1] was 106%. Also, the RGS19–Galpha-o binding response in assay [2] was determined as 115%. Also, the RGS7–Galpha-o binding response in assay [3] was 157%. The compound further showed an RGS8–Galpha-o binding response in [4] of 100%. In [5], the inhibition was 2.5% (inactive). Besides, the binding response (% of control) in assay [6] was 104% (inactive); in [9], 105% (inactive). In addition, the response (percent of control binding) in assay [7] was 105% (inactive); in assay [10], 78.9% (inactive). In addition, in assay [8], the response (% of control binding) is 102% (inactive).
Regarding `COC(=O)c1ccccc1OCC(=O)N1CCN(c2ccc(Cl)cc2)CC1`, the RGS16–Galpha-o binding response in assay [1] was 461%. Further, the RGS19–Galpha-o binding response in assay [2] turned out to be 7560%. The RGS7–Galpha-o binding response in assay [3] was determined as 290%. This compound also registered an RGS8–Galpha-o binding response in [4] of 132%.
As for `CCCCOC(=O)Cn1c(=N)n(CCN(CC)CC)c2ccccc21`, the RGS16–Galpha-o binding response in assay [1] turned out to be 0%. Moreover, the RGS19–Galpha-o binding response in assay [2] was -255%. Also, the RGS7–Galpha-o binding response in [3] was found to be 165%. The RGS8–Galpha-o binding response in [4] came out at 127%. Also, the inhibition in [5] was -1.7% (inactive). Further, the values for the binding response (% of control) in [6] and in assay [9] were 101% (inactive) and 97.5% (inactive), respectively. Further, the results for the response (percent of control binding) in [7] and in assay [10] were 95.7% (inactive) and 101% (inactive), respectively. The response (% of control binding) in assay [8] is 101% (inactive).
Regarding `COc1cc2c(cc1OC)C(c1ccccc1)=NCC2`, the percent of DMSO control GFP in [11] was 92.2% (inactive). The GFP response vs DMSO in [12] is 144% (active); in assay [14] it was 84.2% (inactive); in [16], 98.2% (inactive); in [16] (setting [21]), 97.6%; in assay [16] (setting [22]), 99.7%; in assay [18] it was 100% (inactive). Besides, the percent response of DMSO control in assay [13] was 103% (inactive). In addition, the GFP response, % of DMSO in assay [15] is 97.7% (inactive); in assay [19], 103% (inactive); in assay [19] (setting [21]), 106%; in assay [19] (setting [22]), 102%. Further, the GFP response relative to DMSO is 88.9% (inactive) in assay [17], 88% in [17] (setting [23]) and 87.6% in [17] (setting [24]). Further, the double positive events in assay [20] was found to be 59.5%. Besides, the vesicle binding response in assay [20] was 202% (inactive).
For the compound `CCOC(=O)CCP(=O)(O)C(O)(c1ccccc1)c1ccccc1`, in assay [5], the inhibition is 2.2% (inactive). The binding response (% of control) was 99.3% (inactive) in [6] and 100% (inactive) in assay [9]. Besides, the results for the response (percent of control binding) in assay [7] and in [10] were 101% (inactive) and 99.5% (inactive), respectively. Besides, the response (% of control binding) in assay [8] was 101% (inactive).
As to `COc1ccccc1-n1c(-c2cc(-c3ccco3)[nH]n2)n[nH]c1=S`, the RGS16–Galpha-o binding response in assay [1] is -1.14%. Further, the RGS19–Galpha-o binding response in [2] came to 531%. Moreover, the RGS7–Galpha-o binding response in [3] is -527%. This compound also yielded an RGS8–Galpha-o binding response in [4] of 6.3%. In addition, the inhibition in assay [5] is 0.5% (inactive). Also, the figures for the binding response (% of control) in assay [6] and in [9] were 83.6% (inactive) and 98.3% (inactive), respectively. The response (percent of control binding) was 99.5% (inactive) in [7] and 68.6% (inactive) in assay [10]. Also, in assay [8], the response (% of control binding) is 82.6% (inactive).
As to `Cc1ccc(OCCCCn2ccnc2C)c(C)c1`, in assay [11], the percent of DMSO control GFP was 97.3% (inactive). Besides, the GFP response vs DMSO in assay [12] was 99.6% (inactive); in [14], 103% (inactive); in assay [16], 99.6% (inactive); in [16] (setting [21]), 99.4%; in assay [16] (setting [22]), 101%; in assay [18], 112% (inactive). In addition, the percent response of DMSO control in assay [13] was 95.7% (inactive). The GFP response, % of DMSO is 110% (inactive) in [15], 98.4% (inactive) in assay [19], 100% in assay [19] (setting [21]) and 97.7% in assay [19] (setting [22]). In addition, the GFP response relative to DMSO in assay [17] was 99.8% (inactive); in assay [17] (setting [23]) it was 99.7%; in assay [17] (setting [24]), 100%. The same compound returned a double positive events in assay [20] of 59.6%. Besides, the vesicle binding response in assay [20] is 179% (inactive).
